Results: ChEMBL document CHEMBL1157539, “Thousands of chemical starting points for antimalarial lead identification” (Nature, 2010)

Tests used:
Assay type in all cases: functional
Plasmodium falciparum [1] = assay: GSK_TCMDC: Inhibition of Plasmodium falciparum 3D7 in whole red blood cells, using parasite LDH activity as an index of growth. Test compounds present at 2uM
Plasmodium falciparum [2] = assay: GSK_TCMDC: Inhibition of Plasmodium falciparum Dd2 in whole red blood cells, using parasite LDH activity as an index of growth. Test compounds present at 2uM
HepG2 = assay: GSK_TCMDC: Percent inhibition of human HepG2 cell line. Test compounds present at 10uM.

| SMILES | Inhibition (Plasmodium falciparum [1]) | Inhibition (Plasmodium falciparum [2]) | Inhibition (HepG2) |
| --- | --- | --- | --- |
| COc1cccc(-c2cccc(CNC3CCN(CC4Cn5c(=O)ccc6ccc(F)c4c65)CC3)c2)c1.O=C(O)C(F)(F)F (stereo unspecified) | 99% | 15% | 23% |
| Fc1ccc(-c2cncc(-c3ccc(F)cc3)n2)cc1 | 99% | 94% | 7% |
| O=C(Nc1cccc(C(F)(F)F)c1)c1ccc(S(=O)(=O)NCC2CCCN(CC3CCCCC3)C2)cc1.O=C(O)C(F)(F)F (stereo unspecified) | 95% | 9% | 26% |
| O=C(N[C@@H](Cc1ccccc1)C(=O)NCCN1CCCCC1)c1ccc(O)c(-c2cccc(C(F)(F)F)c2)c1 | 92% | 3% | 0% |
| CCN(CC)S(=O)(=O)c1ccc(C(C)NC(=O)c2ccccc2COc2ccccc2)cc1 (stereo unspecified) | 100% | 89% | 0% |
| COc1ccc2ncc(C#N)c(CCN3C4CCC3CC(NCc3ccc5c(n3)NC(=O)CS5)C4)c2c1.Cl (stereo unspecified) | 95% | 27% | 6% |
| N#Cc1cccc(NC(=O)Nc2ccc(-c3ccc(-c4nc5cc(C(F)(F)F)ccc5[nH]4)cc3)cc2)c1 | 100% | 100% | 51% |
| COc1ccc2nc3cc(Cl)ccc3c(NCCCO)c2c1 | 100% | 100% | 32% |
| CCCc1cc(N2CCC(N3CCCC3)CC2)nc(Nc2ccc(OC)cc2)n1 | 94% | 14% | 15% |
| CC1CN(Cc2cccc(-c3ccc(-c4nc5ccccc5[nH]4)cc3)c2)CC(C)O1.O=C(O)C(F)(F)F (stereo unspecified) | 90% | 88% | 37% |
| CCC[C@@H]([C@@H](CC1CCC(C)CC1)C(=O)N[C@@H](CO)C(=O)Nc1nccs1)N(O)C=O (stereo partly specified) | 100% | 84% | 0% |
| CCN(CC)CCCC(C)Nc1ccnc2ccc(OC)cc12.Cl.O (stereo unspecified) | 100% | 0% | 7% |
| COc1ccc(-c2cnn3ccc(Nc4cc(OC)c(OC)c(OC)c4)nc23)cc1OC | 98% | 100% | 57% |
| CC(=O)Nc1ccc(Nc2c3ccccc3nc3ccccc23)cc1 | 89% | 62% | 41% |
| CC(C)(CN1CCCC1)CN(Cc1ccc(-c2ccc(C(F)(F)F)cc2)cc1)C(=O)Cn1c(CCc2cccc(F)c2F)nc(=O)c2ccccc21.O=C(O)C(O)C(O)C(=O)O | 97% | 64% | 57% |
| O=C(Nc1ccc(Cl)cc1)c1ccc(CN2CCCN(Cc3ccc(F)cc3)CC2)cc1.O=C(O)C(F)(F)F | 91% | 8% | 48% |
| O=C(NC1CCCCC1)C(c1cccs1)N(CCc1ccccc1)C(=O)c1ccco1 (stereo unspecified) | 92% | 63% | 0% |
| COc1ccc(-c2nc(NCc3ccccc3)c3cc(OC)c(OC)cc3n2)cc1 | 100% | 100% | 15% |
| CN(C)CCOc1ccnc2ccc(NC(=O)Cc3ccc(-c4ccncc4)c4ccccc34)cc12 | 100% | 100% | 10% |
| Cc1cc(CN2CC[C@H](NC(=O)c3ccc(Cl)c(Cl)c3)C2)ccc1OCCCN(C)C.O=C(O)C(F)(F)F | 99% | 35% | 41% |
| O=C(NCC1CCC(C(=O)NCc2cccc3ccccc23)CC1)c1ccc(O)c(-c2ccc(Cl)c(Cl)c2)c1 (stereo unspecified) | 100% | 92% | 0% |

| SMILES | Inhibition (Plasmodium falciparum [1]) | Inhibition (Plasmodium falciparum [2]) | Inhibition (HepG2) |
| --- | --- | --- | --- |
| Cc1nnsc1C(=O)Nc1cccc(-c2cccc(-c3nc4cccc(C)c4[nH]3)c2)c1 | 99% | 80% | 22% |
| Cl.N=C(N)c1cc(Cl)cc(NC(=O)Nc2cc(Cl)cc(C(=N)N)c2)c1 | 92% | 92% | 4% |
| CC(C)Cc1cn(-c2nc(-c3nc4ccccc4[nH]3)cs2)c2ccncc12.Cl | 100% | 99% | 34% |
| Cc1nccn1CCNC(=O)CN1CCC2(CCC1=O)CC(=O)c1ccccc1O2 (stereo unspecified) | 98% | 4% | 0% |
| Cc1ccccc1NC(=O)NC1CCN(CCCCCNC(=O)/C=C/c2ccc(Cl)c(Cl)c2)CC1 | 100% | 20% | 13% |
| Cc1cc(NC(=O)c2cc(S(=O)(=O)N3CCCCC3)ccc2C)no1 | 95% | 29% | 0% |
| CC(C)CCn1c(Sc2ccc([N+](=O)[O-])cc2C(F)(F)F)nnc1-c1ccccc1Cl | 99% | 43% | 0% |
| Cc1c2c(nn1-c1ccccc1)C(c1ccccc1)N(c1ccccc1)C2=O (stereo unspecified) | 92% | 96% | 42% |
| COc1ccc(Nc2nc(N3CCCC3)c3ccccc3n2)cc1.Cl | 100% | 98% | 40% |
| CCc1cccc2c(C#N)cn(CC(=O)NCCc3ccccc3)c12 | 95% | 64% | 1% |
| CCCC(C)NC(=O)/C=C/c1ccccc1-c1cccc(OC)c1 (stereo unspecified) | 87% | 59% | 0% |
| COc1cc(OC)cc(-c2nc3ccc(OCCN(C)C)c(C#N)c3[nH]2)c1 | 99% | 25% | 4% |
| COc1ccc(Nc2ncc3c(-c4cccc(NC(=O)Cc5ccncc5)c4)c[nH]c3n2)cc1OC | 99% | 87% | 23% |
| COc1ccc(CN2CCCN(Cc3cccc(C(=O)Nc4ccc(C(C)(C)C)cc4)c3)CC2)cc1.O=C(O)C(F)(F)F | 98% | 3% | 46% |
| COc1ccccc1CNC(=O)c1ccc(N2CCN(c3ccncc3)CC2)cn1.O=C(O)C(F)(F)F | 96% | 17% | 16% |
| COCn1ccc2c3c(N)nc(N)nc3ccc21 | 88% | 1% | 63% |
| Cc1ccc(NC(=O)c2cnc(N3CCN(c4ccncc4)CC3)c(Cl)c2)cc1.O=C(O)C(F)(F)F | 94% | 24% | 25% |
| CCCC(C)Nc1nc(C)cc(N[C@@H](CC(C)C)C(=O)NC2CCCC2)n1.O=C(O)C(F)(F)F (stereo partly specified) | 85% | 22% | 6% |
| O=C(Nc1ccccc1)Nc1ccc(-c2cccc(-c3nc4cc(C(F)(F)F)ccc4[nH]3)c2)cc1 | 100% | 73% | 59% |
| O=C(Nc1ccc(Cl)cc1)c1ccc(CN2CCCN(Cc3cccc(O)c3)CC2)cc1.O=C(O)C(F)(F)F | 100% | 69% | 52% |
| CN1CCN(CCCNCc2ccc(Nc3nccc(Nc4ccc(Oc5ccccc5)cc4)n3)cc2)CC1 | 100% | 9% | 17% |

| SMILES | Inhibition (Plasmodium falciparum [1]) | Inhibition (Plasmodium falciparum [2]) | Inhibition (HepG2) |
| --- | --- | --- | --- |
| Fc1cccc(COc2ccc(Nc3ncnc4sc(C#CC5CCCCN5)cc34)cc2Cl)c1.O=C(O)C(F)(F)F (stereo unspecified) | 100% | 100% | 30% |
| Cc1cc2nc(-c3ccc(/C=C/C(=O)NC4CCCCC4)cc3)[nH]c2cc1C | 93% | 10% | 9% |
| O=C(Nc1ccc(N2CCCCC2)c(Cl)c1)c1ccc(Br)o1 | 94% | 94% | 0% |
| O=C(CSc1ccccn1)Nc1c(F)cccc1F | 88% | 0% | 0% |
| CC[C@H](C)CNC(=O)c1ccnc(-c2ccc(CNC3Cc4ccccc4C3)cc2)c1.O=C(O)C(F)(F)F | 100% | 87% | 18% |
| Cn1nc(-c2ccc(CNC3CCc4ccccc43)cc2)c2cnc(NCCN3CCCC3)nc21 (stereo unspecified) | 99% | 17% | 21% |
| Cc1nc(-c2cccc(C(=O)NC3CCC(CCN4CCc5ccc(-c6cccnc6)cc5CC4)CC3)c2)no1.Cl (stereo unspecified) | 98% | 4% | 17% |
| Cc1cccc2nc(-c3cccc(-c4cccc(NC(=O)c5cnn6cccnc56)c4)c3)[nH]c12 | 100% | 17% | 14% |
| Cc1cc(-c2cc(Cl)ccc2Cl)no1 | 96% | 97% | 36% |
| CCCc1ccc(NC(=O)c2cccc(CN3CCCN(Cc4cccc(O)c4)CC3)c2)cc1.O=C(O)C(F)(F)F | 97% | 40% | 15% |
| CCCC(C)Nc1nc(C)cc(N[C@@H](CC(C)C)C(=O)Nc2ccc(OC)cc2)n1.O=C(O)C(F)(F)F (stereo partly specified) | 98% | 68% | 18% |
| O=C(Nc1ccc2[nH]c(-c3ccc4nc(NC(=O)C5CCCCC5)sc4c3)nc2c1)C1CCCCC1 | 100% | 68% | 84% |
| CCCNCc1ccc(-c2ccc(CN(CC3CCCO3)C(=O)COc3ccccc3Cl)cc2)nc1.O=C(O)C(F)(F)F (stereo unspecified) | 89% | 11% | 5% |
| COc1ccc(CNC2Cc3ccccc3C2)cc1-c1ccc(S(=O)(=O)NCCN2CCCC2)c(F)c1.O=C(O)C(F)(F)F | 100% | 69% | 44% |
| COc1ccccc1-c1ccc2nnc(SCC(=O)Nc3ccc4c(c3)OCCO4)n2n1 | 99% | 5% | 9% |
| COc1ccc2c(c1)[nH]c1c(/C=C/c3ccc([N+](=O)[O-])cc3)nccc12 | 100% | 63% | 4% |
| COc1ccc2nccc([C@@H](O)CN3CCC(NC(=O)c4ccc5cc[nH]c5c4)CC3)c2c1.CS(=O)(=O)O | 91% | 23% | 21% |
| O=C(Nc1ccc2c(c1)CCN2C1CCN(Cc2cccc(F)c2F)C1)c1ccco1 (stereo unspecified) | 87% | 90% | 0% |
| O=C(/C=C/c1ccccc1Cl)NC1CCC(CN2CCC(c3c[nH]c4ccncc34)CC2)CC1 (stereo unspecified) | 100% | 100% | 19% |
| O=C(Nc1cc(Oc2ccc(O)cc2)cc([N+](=O)[O-])c1)c1cc(-c2ccc(F)cc2)no1 | 88% | 37% | 61% |
